Test results taken from PubChem BioAssay (Tox21).
Records with an inconclusive call do not appear. Calls of active or inactive are those of the source. Unless noted, calls come from the whole dose curve; as a rule, active = well fitted curve in the direction sought with a large enough effect in the repeat runs; inconclusive = weak or mixed curves; inactive = no such curve, though single readings can be large; an effect the other way counts as inactive or inconclusive.

Assays:
[1] = biological target: Retinoic acid receptor RXR-alpha (Homo sapiens) (UniProt P19793); assay: qHTS assay to identify small molecule agonists of the RXR signaling pathway (AID 1159527; calls by dose curve; note: nearly all actives have a fitted effect of over 35% in size)
Summary of the method: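 Beta-lactamase reporter assay, agonist format. Engineered HEK 293T line, charcoal-stripped FBS at 2%, overnight (16 hr) exposure, fluorescence at 460 and 530 nm after 405 nm excitation.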

[2] = qHTS assay to identify small molecule agonists of the RXR signaling pathway - cell viability counter screen (AID 1159529);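 note: HEK 293T cells carrying an RXR-alpha UAS beta-lactamase reporter; series mostly up to about 77 µM; nearly all actives have a fitted effect of over 50% in size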
Summary of the method: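 Same-well viability check after the LiveBLAzer FRET read: CellTiter-Glo added, luminescence measured after 30 min at room temperature. Reporter HEK 293T cells had been treated with compounds for 16 hr following a 5 hr preincubation.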

[3] = qHTS assay to identify small molecule antagonists of the retinoid acid receptor (RAR) signaling pathway - cell viability counter screen (AID 1159551); note: nearly all actives have a fitted effect of over 35% in size
Summary of the method: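 Measured by luminescent ATP detection, viability reflects C3RL4 cells treated 6 h at 37 C with test chemicals in the presence of 1 uM (final) retinol.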

[4] = qHTS assay to identify small molecule antagonists of the retinoic acid receptor (RAR) signaling pathway (AID 1159552; note: nearly all actives have a fitted effect of over 50% in size)
Summary of the method: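 Readout: luciferase luminescence, 30 min post-reagent at RT. Setup: C3RL4 RARE reporter cells, compounds plus retinol 1 uM final, 6 hr incubation at 37 C and 5% CO2.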

[5] = qHTS assay to identify small molecule antagonists of the estrogen related receptor (ERR) signaling pathway from Tox21 library - cell viability counter screen (AID 1224834); note: nearly all actives have a fitted effect of over 30% in size
Summary of the method: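 Seeded ERR cells were rested 6 h at 37 C/5% CO2 before compounds, positive and negative controls or DMSO were added. Incubation continued for 17.5 h, and viability was then quantified by CellTiter-Fluor fluorescence.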

[6] = biological target: Luciferin 4-monooxygenase (Photinus pyralis) (UniProt P08659); assay: qHTS assay to identify small molecule inhibitors of firefly luciferase (AID 1224835); note: series mostly up to about 120 µM; nearly all actives have a fitted effect of over 25% in size
Summary of the method: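 Biochemical qHTS: compounds run as interplate titrations against purified firefly enzyme, with D-luciferin and ATP each at its KM concentration. Light output recorded by CCD imaging.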

[7] = qHTS assay to identify small molecule agonists of the constitutive androstane receptor (CAR) signaling pathway - cell viability counter screen (AID 1224836); note: series mostly up to about 92 µM; nearly all actives have a fitted effect of over 45% in size
Summary of the method: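 Compound titrations (15 concentrations) went onto HepG2-CYP2B6-hCAR cells 4 h after seeding, alongside PK11195 at a final 0.75 uM; a 23 h, 37 C/5% CO2 incubation preceded CellTiter-Fluor viability measurement.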

[8] = qHTS assay to identify small molecule antagonists of the constitutive androstane receptor (CAR) signaling pathway - cell viability counter screen (AID 1224837); note: series mostly up to about 92 µM; nearly all actives have a fitted effect of over 45% in size
Summary of the method: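 To flag cytotoxic false antagonists, HepG2 hCAR/CYP2B6-2.2kb cells were treated 23 hr with 15-concentration compound series and 50 nM CITCO at 37 C/5% CO2; CellTiter-Fluor fluorescence was the measured end point.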

[9] = biological target: Nuclear receptor subfamily 1 group I member 3 (Homo sapiens) (UniProt Q14994); assay: qHTS assay to identify small molecule antagonists of the constitutive androstane receptor (CAR) signaling pathway (AID 1224838);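 note: HepG2 cells stably expressing hCAR with CYP2B6 luciferase reporter stimulated by CITCO; nearly all actives have a fitted effect of over 40% in size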
Summary of the method: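 Human hepatoma HepG2 cells expressing hCAR and a CYP2B6 promoter (2.2 kb) luciferase construct; compound titration (15 points) with 50 nM CITCO final, 24 h at 37 C/5% CO2; luminescence via ONE-Glo after 30 min at room temperature.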

[10] = qHTS assay to identify small molecule antagonists of the estrogen related receptor signaling pathway with the pleiotropic PPARgamma coactivator (PGC) from Tox21 10K library - cell viability counter screen (AID 1224840; active = well fitted cell-killing curve with a large enough effect in the repeat runs, not every such curve was filed as active; note: nearly all actives have a fitted effect of over 40% in size)
Summary of the method: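 Seeded PGC/ERR cells (2,000/well, 6 h, 37 C/5% CO2) get compound by pin tool; 17.5 h incubation at 37 C; CellTiter-Fluor added, 30 min, fluorescence measured.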

[11] = biological target: Thyrotropin receptor (Homo sapiens) (UniProt P16473); assay: qHTS assay to identify small molecule agonists of the thyroid stimulating hormone receptor (TSHR) signaling pathway (AID 1224843; calls by dose curve; note: nearly all actives have a fitted effect of over 45% in size)
Summary of the method: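 HEK293/TSHR, 800 cells/well; cpd 30 min RT; add cAMP-d2 + anti-cAMP-cryptate, 1 h RT; fluorescence read on plate reader. 15-pt titration, n=3.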

[12] = qHTS assay to identify small molecule agonists of the hypoxia (HIF-1) signaling pathway - cell viability counter screen (AID 1224844; calls by dose curve; note: nearly all actives have a fitted effect of over 50% in size)
Summary of the method: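 HRE-bla ME-180; 0.5% dFBS; cpd 17 h, 37C, 5% CO2; CellTiter-Glo lum., 30 min RT, post-FRET read, same wells.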

[13] = qHTS assay to identify small molecule agonists of H2AX (AID 1224845; active = well fitted activation curve with a large enough effect in the signal ratio in the repeat runs, not every such curve was filed as active; the % refers to the signal ratio)
Summary of the method: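 Wild-type CHO-K1 cells, plated overnight, exposed 3hr at 37C to 15 concentrations (0.76% DMSO final). Lysed, then HTRF anti-pH2AX (S139) cryptate and anti-H2AX-d2 antibodies, 24 hr room temperature; 665/620 nm emission read.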

[14] = qHTS assay to identify small molecule agonists of the hypoxia (HIF-1) signaling pathway (AID 1224846; active = well fitted activation curve with a large enough effect in the signal ratio in the repeat runs, not every such curve was filed as active; the % refers to the signal ratio)
Summary of the method: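 Reporter induction in HRE-bla ME-180 cells is taken as agonism: cells sit 5 hrs after plating, receive compounds or DMSO only, incubate 17 hrs at 37C under 5% CO2, and are loaded with CCF4-AM for beta-lactamase FRET measurement.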

[15] = qHTS assay to identify small molecule agonists of H2AX - cell viability counter screen (AID 1224847; calls by dose curve; note: top concentration of the series differs between compounds; nearly all actives have a fitted effect of over 30% in size)
Summary of the method: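 Read-out: CellTiter-Glo luminescence, 30 min RT. Cells: wild-type CHO-K1, 1000/well, 10% FBS, plated overnight at 37C. Treatment: 15 concentrations, 3 hr, 37C, 0.76% DMSO.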

[16] = qHTS assay to identify small molecule agonists of the retinoic acid receptor (RAR) signaling pathway (AID 1159553)
Summary of the method: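 6 hr compound exposure (DMSO vehicle) of overnight-plated C3RL4 RARE-luc cells at 37 C; luminescence quantified after 30 min RT with luciferase reagent.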

[17] = biological target: Nuclear receptor subfamily 1 group I member 3 (Homo sapiens) (UniProt Q14994); assay: qHTS assay to identify small molecule agonists of the constitutive androstane receptor (CAR) signaling pathway (AID 1224839);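 note: HepG2 cells stably carrying human CAR and a CYP2B6 luciferase reporter; series mostly up to about 92 µM; nearly all actives have a fitted effect of over 15% in size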
Summary of the method: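 In this screen, CAR-driven CYP2B6 promoter activity is measured by luminescence in HepG2-CYP2B6-hCAR cells after 24 h with test compounds and 0.75 uM PK11195 (final concentration).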

Measured: Potency

Chain of Retinoic acid receptor RXR-alpha (Homo sapiens) (P19793 whole entry, looked up): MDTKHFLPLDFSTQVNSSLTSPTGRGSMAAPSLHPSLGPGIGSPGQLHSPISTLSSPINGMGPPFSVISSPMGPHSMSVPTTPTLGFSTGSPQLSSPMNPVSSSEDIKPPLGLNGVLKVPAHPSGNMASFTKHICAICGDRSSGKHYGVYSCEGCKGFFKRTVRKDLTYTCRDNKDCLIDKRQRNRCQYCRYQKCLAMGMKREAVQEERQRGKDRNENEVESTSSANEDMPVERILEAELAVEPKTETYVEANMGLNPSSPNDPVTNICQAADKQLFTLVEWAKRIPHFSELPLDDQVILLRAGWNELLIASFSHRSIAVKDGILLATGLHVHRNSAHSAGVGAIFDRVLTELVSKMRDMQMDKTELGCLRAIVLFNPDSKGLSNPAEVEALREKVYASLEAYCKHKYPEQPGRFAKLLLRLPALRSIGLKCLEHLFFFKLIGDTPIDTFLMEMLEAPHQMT
Chain of Luciferin 4-monooxygenase (Photinus pyralis) (P08659 whole entry, looked up): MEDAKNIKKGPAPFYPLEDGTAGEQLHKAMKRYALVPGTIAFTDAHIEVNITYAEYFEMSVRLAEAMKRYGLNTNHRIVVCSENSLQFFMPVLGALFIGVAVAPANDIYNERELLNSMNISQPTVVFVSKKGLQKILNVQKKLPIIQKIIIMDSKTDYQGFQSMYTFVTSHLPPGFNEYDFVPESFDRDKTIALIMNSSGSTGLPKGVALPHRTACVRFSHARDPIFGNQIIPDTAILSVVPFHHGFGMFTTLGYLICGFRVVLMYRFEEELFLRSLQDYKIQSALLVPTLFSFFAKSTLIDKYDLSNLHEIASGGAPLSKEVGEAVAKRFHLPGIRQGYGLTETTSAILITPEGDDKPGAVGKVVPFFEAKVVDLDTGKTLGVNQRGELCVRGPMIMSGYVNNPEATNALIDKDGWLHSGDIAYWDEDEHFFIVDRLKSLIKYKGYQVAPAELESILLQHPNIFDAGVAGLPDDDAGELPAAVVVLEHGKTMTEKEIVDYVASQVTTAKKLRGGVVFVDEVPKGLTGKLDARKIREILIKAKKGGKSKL
Chain of Thyrotropin receptor (Homo sapiens) (P16473 whole entry, looked up): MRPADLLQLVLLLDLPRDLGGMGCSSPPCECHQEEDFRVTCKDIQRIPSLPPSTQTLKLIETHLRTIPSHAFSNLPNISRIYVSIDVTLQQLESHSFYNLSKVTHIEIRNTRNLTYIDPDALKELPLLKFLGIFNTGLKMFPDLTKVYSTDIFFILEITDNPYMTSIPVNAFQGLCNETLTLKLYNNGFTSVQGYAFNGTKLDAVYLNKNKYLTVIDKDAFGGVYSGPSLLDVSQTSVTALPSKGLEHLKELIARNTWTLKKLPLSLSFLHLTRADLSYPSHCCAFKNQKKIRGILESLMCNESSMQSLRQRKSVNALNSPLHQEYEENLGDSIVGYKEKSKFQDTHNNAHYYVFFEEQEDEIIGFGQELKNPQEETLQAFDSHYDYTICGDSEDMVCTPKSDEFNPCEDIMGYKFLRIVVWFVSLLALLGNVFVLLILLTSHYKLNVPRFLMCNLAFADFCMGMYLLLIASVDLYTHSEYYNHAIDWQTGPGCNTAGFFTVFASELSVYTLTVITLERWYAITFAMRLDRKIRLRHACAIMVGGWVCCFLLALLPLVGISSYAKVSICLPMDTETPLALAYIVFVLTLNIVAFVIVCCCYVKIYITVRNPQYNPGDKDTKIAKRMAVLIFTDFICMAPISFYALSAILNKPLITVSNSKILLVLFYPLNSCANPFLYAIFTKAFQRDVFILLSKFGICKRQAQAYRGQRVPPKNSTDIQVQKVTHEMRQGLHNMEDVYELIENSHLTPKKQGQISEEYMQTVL
Chain of Nuclear receptor subfamily 1 group I member 3 (Homo sapiens) (Q14994 whole entry, looked up): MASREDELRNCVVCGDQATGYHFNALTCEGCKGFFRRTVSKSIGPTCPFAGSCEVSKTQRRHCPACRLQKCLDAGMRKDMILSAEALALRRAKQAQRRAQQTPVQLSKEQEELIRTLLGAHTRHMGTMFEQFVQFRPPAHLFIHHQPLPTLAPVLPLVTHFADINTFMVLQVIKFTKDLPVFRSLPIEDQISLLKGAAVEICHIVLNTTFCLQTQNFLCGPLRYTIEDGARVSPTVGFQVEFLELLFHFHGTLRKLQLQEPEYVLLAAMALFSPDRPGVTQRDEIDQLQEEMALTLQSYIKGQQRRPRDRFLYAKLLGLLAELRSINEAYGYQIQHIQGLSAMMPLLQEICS

CC1(C)Cc2cccc(N)c2O1
inactive: [1] | [2] | [3] | [4] | [5] | [6] | [7] | [8] | [9] | [10] | [11] | [12] | [13] | [14] | [15]

CCCCCCCCCCCCCCC(=O)NC(CO)CCCCCCCCCCCCCC (configuration not stated)
inactive: [1] | [2] | [3] | [4] | [16] | [7] | [8] | [17] | [10] | [11] | [12] | [13] | [14] | [15]

CCOC(=O)CC1(C)OCC(C)O1 (configuration not stated)
inactive: [1] | [2] | [3] | [4] | [16] | [5] | [7] | [17] | [10] | [11] | [12] | [13] | [14] | [15]

CCCCCC/C=C/C(=O)OC
inactive: [1] | [2] | [3] | [4] | [16] | [6] | [7] | [8] | [10] | [11] | [12] | [13] | [14] | [15]

COC(C)(OC)OC
inactive: [1] | [2] | [3] | [4] | [16] | [5] | [7] | [9] | [17] | [10] | [11] | [13] | [14] | [15]

OC1(c2ccc(Cl)cc2)CCNCC1
inactive: [1] | [2] | [3] | [4] | [16] | [7] | [8] | [9] | [17] | [10] | [11] | [12] | [13] | [14] | [15]

CCC(C)C(C)=O (configuration not stated)
inactive: [1] | [2] | [3] | [16] | [5] | [6] | [7] | [8] | [9] | [17] | [10] | [11] | [12] | [13] | [14] | [15]
